Records with an inconclusive call do not appear. Calls of active or inactive are those of the source. Unless noted, calls come from the whole dose curve; as a rule, active = well fitted curve in the direction sought with a large enough effect in the repeat runs; inconclusive = weak or mixed curves; inactive = no such curve, though single readings can be large; an effect the other way counts as inactive or inconclusive.
Columns and labels:
[1] = qHTS assay to identify small molecule antagonists of the thyroid receptor (TR) signaling pathway (AID 743065); note: nearly all actives have a fitted effect of over 55% in size
Summary of the method: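 GH3.TRE-Luc rat pituitary cells carrying two TR response elements driving luciferase were plated for 4 h, given compound plus 1 nM T3 (final), and incubated 23.5 h at 37 C. ONE-Glo luminescence measured reporter inhibition; CellTiter-Fluor fluorescence tracked cytotoxicity.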

[2] = tested on: thyroid hormone receptor (rat, GH3 cells); experiment: qHTS assay to identify small molecule agonists of the thyroid receptor (TR) signaling pathway (AID 743066; calls by dose curve)
[3] = qHTS assay to identify small molecule antagonists of the estrogen receptor alpha (ER-alpha) signaling pathway - cell viability counter screen (AID 743074; calls by dose curve;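 note: HEK293 cells carrying ER-alpha-UAS-bla reporter stimulated with 17beta-estradiol; nearly all actives have a fitted effect of over 45% in size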)
[4] = qHTS assay to identify small molecule antagonists of the estrogen receptor alpha (ER-alpha) signaling pathway using the BG1 cell line - cell viability counter screen (AID 743081);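 note: compound given together with 17beta-estradiol as the ER stimulus; nearly all actives have a fitted effect of over 45% in size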
[5] = biological target: Aromatase (Homo sapiens) (UniProt P11511); experiment: qHTS assay to identify aromatase inhibitors (AID 743083); note: nearly all actives have a fitted effect of over 55% in size
[6] = qHTS assay to identify small molecule antagonists of the thyroid receptor (TR) signaling pathway - cell viability counter screen (AID 743064); note: nearly all actives have a fitted effect of over 50% in size
Summary of the method: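 Rat GH3 pituitary tumor cells stably expressing two TR response elements driving luciferase were plated, rested 4 h, then dosed with library compounds and T3 (1 nM final). After 23.5 h at 37 °C, CellTiter-Fluor was added for 30 min and fluorescence recorded.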

[7] = biological target: Estrogen receptor (Homo sapiens) (UniProt P03372); experiment: qHTS assay to identify small molecule antagonists of the estrogen receptor alpha (ER-alpha) signaling pathway (AID 743069; active = well fitted curve in the direction sought with a large enough effect in the signal ratio in the repeat runs, not every such curve was filed as active; the % refers to the signal ratio)
Summary of the method: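 Estradiol-stimulated ER-alpha-UAS-bla HEK293 cells, 18 hr compound exposure at 37C. LiveBLAzer B/G substrate, 2 hr RT, fluorescence read.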

[8] = biological target: Estrogen receptor (Homo sapiens) (UniProt P03372); experiment: qHTS assay to identify small molecule agonists of the estrogen receptor alpha (ER-alpha) signaling pathway (AID 743075; calls by dose curve;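 note: HEK293 GripTite cells with ER-alpha and UAS-driven beta-lactamase reporter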)
[9] = biological target: Estrogen receptor (Homo sapiens) (UniProt P03372); experiment: qHTS assay to identify small molecule agonists of the estrogen receptor alpha (ER-alpha) signaling pathway using the BG1 cell line (AID 743079); conditions: BG1Luc4E2 cells, ERE-luciferase agonist, 22 h; note: nearly all actives have a fitted effect of over 20% in size; note: potency is the fitted concentration of half-maximal effect
[10] = qHTS assay to identify small molecule antagonists of the estrogen receptor alpha (ER-alpha) signaling pathway using the BG1 cell line (AID 743080; calls by dose curve;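 note: BG1 cells stimulated with 17beta-estradiol alongside compound; nearly all actives have a fitted effect of over 25% in size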)
Summary of the method: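 Luminescence from a 4×ERE-luciferase reporter in BG1-Luc-4E2 cells served as read-out. Cells, pre-cultured 5 days in stripped-serum phenol-red-free medium, were exposed to compound with 17beta-estradiol co-stimulation for 21.5 h at 37 C.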
% is set by controls: 0 for no effect and ±100 for the full control effect.

Sequence of Aromatase (Homo sapiens) (P11511 whole entry, looked up): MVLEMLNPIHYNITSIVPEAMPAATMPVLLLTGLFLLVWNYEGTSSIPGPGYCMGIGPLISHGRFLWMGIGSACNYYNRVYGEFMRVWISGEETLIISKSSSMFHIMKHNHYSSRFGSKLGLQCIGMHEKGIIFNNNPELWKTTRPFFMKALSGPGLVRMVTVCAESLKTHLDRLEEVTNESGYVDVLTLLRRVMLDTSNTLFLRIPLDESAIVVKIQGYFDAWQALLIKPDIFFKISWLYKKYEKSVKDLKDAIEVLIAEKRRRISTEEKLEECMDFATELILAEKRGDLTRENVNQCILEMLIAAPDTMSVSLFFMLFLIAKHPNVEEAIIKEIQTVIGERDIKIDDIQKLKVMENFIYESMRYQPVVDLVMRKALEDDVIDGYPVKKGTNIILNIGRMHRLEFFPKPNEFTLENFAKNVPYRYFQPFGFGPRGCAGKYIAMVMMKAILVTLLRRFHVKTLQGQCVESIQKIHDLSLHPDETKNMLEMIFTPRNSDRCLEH
Sequence of Estrogen receptor (Homo sapiens) (P03372 whole entry, looked up): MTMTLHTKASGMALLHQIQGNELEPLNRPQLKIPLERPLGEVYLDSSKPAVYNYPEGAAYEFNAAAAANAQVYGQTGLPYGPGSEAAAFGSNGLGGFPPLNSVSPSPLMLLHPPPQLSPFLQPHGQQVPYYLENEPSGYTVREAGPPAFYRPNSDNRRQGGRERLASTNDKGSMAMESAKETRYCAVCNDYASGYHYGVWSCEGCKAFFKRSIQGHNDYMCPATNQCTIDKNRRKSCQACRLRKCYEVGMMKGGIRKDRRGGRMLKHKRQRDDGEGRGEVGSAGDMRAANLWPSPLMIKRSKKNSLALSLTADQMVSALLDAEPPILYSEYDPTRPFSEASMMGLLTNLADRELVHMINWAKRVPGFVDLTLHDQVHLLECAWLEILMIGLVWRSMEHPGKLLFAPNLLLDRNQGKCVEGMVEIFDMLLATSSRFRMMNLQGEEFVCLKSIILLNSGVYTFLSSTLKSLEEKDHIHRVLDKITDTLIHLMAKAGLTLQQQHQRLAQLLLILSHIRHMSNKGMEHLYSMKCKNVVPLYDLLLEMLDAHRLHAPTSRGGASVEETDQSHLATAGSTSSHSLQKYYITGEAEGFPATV

CCC1(c2ccccc2)C(=O)N(COC)C(=O)N(COC)C1=O
inactive: Potency [1] | Potency [2] | Potency [3] | Potency [4] | Potency [5]

O=C(NC(=O)c1c(F)cccc1F)Nc1cc(Cl)c(F)c(Cl)c1F
inactive: Potency [6] | Potency [7] | Potency [3] | Potency [8] | activation ([9]; at 70.3 µM (top of the series)) 11.8% | Potency [10] | Potency [4] | Potency [5]

CCNP(=S)(OC)O/C(C)=C/C(=O)OC(C)C (centres undefined)
inactive: Potency [1] | Potency [2] | Potency [7] | Potency [3] | Potency [8] | activation ([9]; at 70.3 µM (top of the series)) 10.8% | Potency [10] | Potency [4] | Potency [5]

CN(C)CCN(C)C
inactive: Potency [1] | Potency [2] | Potency [7] | Potency [3] | Potency [8] | activation ([9]; at 70.3 µM (top of the series)) 18.6% | Potency [10] | Potency [4] | Potency [5]

O=C(Cl)OCc1ccccc1
inactive: Potency [7] | Potency [3] | Potency [8] | activation ([9]; at 95 µM (top of the series)) -4.92% | Potency [10] | Potency [4] | Potency [5]

CCC(=O)OC1(c2ccccc2)CCN(C)CC1
inactive: Potency [1] | Potency [2] | Potency [3] | Potency [4] | Potency [5]

C=C(Cl)CCl
inactive: Potency [1] | Potency [2] | Potency [7] | Potency [3] | Potency [8] | activation ([9]; at 70.3 µM (top of the series)) 0.667% | Potency [10] | Potency [4] | Potency [5]

C[N+]1(C)CCCCC1
inactive: Potency [1] | Potency [3] | Potency [4] | Potency [5]

C[C@H](CN1CCOCC1)C(C(=O)N1CCCC1)(c1ccccc1)c1ccccc1
inactive: Potency [2] | Potency [7] | Potency [8] | activation ([9]; at 95 µM (top of the series)) -2.63% | Potency [10] | Potency [5]

CCCCCCCCBr
inactive: Potency [6] | Potency [3] | Potency [4] | Potency [5]

C#CC(C)(C)O
inactive: Potency [6] | Potency [2] | Potency [4] | Potency [5]

O=C(Cl)/C=C/C(=O)Cl
inactive: Potency [1] | Potency [2] | Potency [7] | Potency [8] | activation ([9]; at 95 µM (top of the series)) 5.56% | Potency [10] | Potency [4] | Potency [5]

C=CCN1CC[C@]23CCCC[C@H]2[C@H]1Cc1ccc(O)cc13
inactive: Potency [2] | Potency [3] | Potency [4] | Potency [5]

CCOc1cc(OP(=S)(OC)OC)nc(CC)n1
inactive: Potency [6] | Potency [7] | Potency [3] | Potency [8] | activation ([9]; at 70.3 µM (top of the series)) -2.44% | Potency [10] | Potency [4] | Potency [5]

O=C(Cl)C(Cl)Cl
inactive: Potency [1] | Potency [2] | Potency [7] | Potency [3] | Potency [8] | activation ([9]; at 70.3 µM (top of the series)) 0.358% | Potency [10] | Potency [4] | Potency [5]

CCN[C@H](C)Cc1cccc(C(F)(F)F)c1
inactive: Potency [2] | Potency [7] | Potency [3] | Potency [8] | activation ([9]; at 70.3 µM (top of the series)) -8.58% | Potency [10] | Potency [4] | Potency [5]

NNCc1ccccc1
inactive: Potency [6] | Potency [3] | Potency [8] | Potency [4] | Potency [5]
active: Potency [9] 62.3 µM

CCN(CCO)CCn1c(Cc2ccccc2)nc2c1c(=O)n(C)c(=O)n2C
inactive: Potency [1] | Potency [2] | Potency [7] | Potency [3] | Potency [8] | activation ([9]; at 70.3 µM (top of the series)) 6.52% | Potency [10] | Potency [5]

CN(C)C1CCCCC1
inactive: Potency [1] | Potency [2] | Potency [7] | Potency [3] | Potency [8] | Potency [10] | Potency [4] | Potency [5]

CC(C)(O)C(Cl)(Cl)Cl
inactive: Potency [7] | Potency [8] | activation ([9]; at 70.3 µM (top of the series)) 7.26% | Potency [10] | Potency [5]
